Test results from the supplement of paper PMC6555819.

The sequences below were run on PPARa:RXRa (NR concentration 270 nM, RXRa partner concentration 90 nM) (assay: PBM binding z-score (relative to random genomic background probes); higher = stronger binding; sequences stand for … in GC…GCGATTGACAGCGTAGAATGAAGG).
How it was run: (§1)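 Ligand-free nuclear receptor dimers were applied to custom Agilent 4×180K protein-binding microarrays whose double-stranded probes carried direct-repeat seeds, single-nucleotide variants, half-site ablations and random human genomic background sequences in 34-nt variable regions. Incubation lasted 1 h. Binding z-scores were computed against the random background probes from regression-normalized fluorescence.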
Sequence ACCGAAAGGTCGAGGTGAGTATAGAGAAAGGGAA has a PBM binding z-score of 4.71. CCTAGCAGGCCAATCTGGGTCACTCATGGCTTGA showed a PBM binding z-score of 2.62. For CCTTACGGGTCACTCCAGGTTATAGCATCGGAGT, the PBM binding z-score was 4.64. In the case of CGAATTAGGTCATCCAGGACAGTGAATACATTGA, the PBM binding z-score is reported as 5.11. CAAACTAGGTCAAAGTCAAAGTCGGTTTGTGCCA was tested, and the PBM binding z-score was 5.18. TCTTGTAGATCAAACGTTAAGAAAGCCGAAGCCT gave a PBM binding z-score of 0.988. For TCTTGTAGATCAACAGGAGGTTAGGAAAGATCGA, the PBM binding z-score was 0.641. With CAAACTAGGTCAAGAGTTCAAAGTCCGCTTCCCG the PBM binding z-score was 6.1. CCCAGTAGGTTATGGGGCATTCAGGCAACGGTGA was tested, and the PBM binding z-score was 2.63. Sequence CGTCCAATGTCAGCAGGTCAGTGAAAGCGACGTG has a PBM binding z-score of 1.22. For ATCGAAAGGACGACGAGGTGAGTATACACCGTTT, the PBM binding z-score was -0.0942. Sequence ATATGCAGGTTAGCTGGGGTCATTCAGACTAGGC has a PBM binding z-score of 4.7. TTACCAAGGTGAAGGTCGTTGACCCCTCTGTAGA showed a PBM binding z-score of 4.34. CCTTACGGGTCACGAGGTTAAAGCACGACGAGCG gave a PBM binding z-score of 6.28. Work on GCGACTGGGGCAAAGCAGGTTAACATAAGGTTGG yielded a PBM binding z-score of 1.41. In the case of ATATGTAGGTTATCGGGTCATTGAGTTTGCGCAT, the PBM binding z-score is reported as 4.75. CCTAGCTGGTCAGGAGGTCACACACCGGATATGA gave a PBM binding z-score of 4.14. TCTTGTAGATCCATAGAGGTTAAGAAAGTGCGCT gave a PBM binding z-score of 1.16. With TAGCCTGGGTCATTGGGCCAGTATAGTACGCATC the PBM binding z-score was 4.11. TTACCAAGGTGAAGGTCTTTGATCCCTCTGTAGA gave a PBM binding z-score of 1.64. Work on ACAAGTTGGTCAGCTGAGGTCACACACAATTCGG yielded a PBM binding z-score of 3.78. CGCACTAGGTCAAGGACAGTGAATCTCCGCACGC gave a PBM binding z-score of 4.26. In the case of ATACCAAGGTGATCGTGAGGTCCTTGATACTAAC, the PBM binding z-score is reported as 0.562. ACAATGAGGTTATACGTAGATCAGGGAAGAAAGT gave a PBM binding z-score of 2.93. For AGAACGAGGGCAATGAGGTGATAGCACGGGTGGC, the PBM binding z-score was 1.72. Sequence GGAACGAGGGCATTCGAGTTGATAACATGGCGAT has a PBM binding z-score of 1.56. Sequence TCGAGTAGGTTACCAATGGGGCATTAAGCTTTCT has a PBM binding z-score of 0.96. With CCTACTGGGCCATTCAGAGGTCGTTGATCATATG the PBM binding z-score was 1.97. GGAATGAGGGCATTCGAGTTGATAGCATGGCGAT was tested, and the PBM binding z-score was 2.13. Sequence ATATCTAGGTTAAGGGTCATTCAGGTTGGTTCGC has a PBM binding z-score of 6.83. Sequence CCTGCTAGGTGAATGGTCAGCTAAAGCAGCTCGC has a PBM binding z-score of 1.25. CGAACGAGGGCATGAGTTGATAGCGAATGCCGAT gave a PBM binding z-score of 1.51. TTACCAAGGTGAGCTGTGGTCGTTGATCCAACTC showed a PBM binding z-score of 0.301. Work on CCTATTAGTTGACCATAAGGGCAACCGTAGCTCG yielded a PBM binding z-score of 0.679. With ATCACTAGGTAAAAGTTCAGTGAATCCCGAGGAT the PBM binding z-score was 4.85. AGAATGAGGTTAAGCTCAGGGAAACAGAATACAT showed a PBM binding z-score of 3.77. Sequence TAGCCTAGGTCATTAGGCCAGTATAGTACGCATC has a PBM binding z-score of 3.31. For AGTCAAAGTACATCTAGGTAACGTAAGATATGCT, the PBM binding z-score was 0.359. Work on CAAACTAGATCAAGAGGTCAAAGTCCGCTTCCCG yielded a PBM binding z-score of 5.77. Work on GGAACGAGGGCAAAGTTGATAGTATCTGTCGACG yielded a PBM binding z-score of 4.02.

These sequences were tested on PPARg:RXRa (NR concentration 180 nM, RXRa partner concentration 90 nM) in the same assay as above.
How it was run: as §1
ACCGAAAGGTCGAGGTGAGTATAGAGAAAGGGAA showed a PBM binding z-score of 3.28. CCTAGCAGGCCAATCTGGGTCACTCATGGCTTGA gave a PBM binding z-score of 1.75. Work on CCTTACGGGTCACTCCAGGTTATAGCATCGGAGT yielded a PBM binding z-score of 3.53. CGAATTAGGTCATCCAGGACAGTGAATACATTGA gave a PBM binding z-score of 7.49. CAAACTAGGTCAAAGTCAAAGTCGGTTTGTGCCA was tested, and the PBM binding z-score was 8.68. Work on TCTTGTAGATCAAACGTTAAGAAAGCCGAAGCCT yielded a PBM binding z-score of 0.748. Sequence TCTTGTAGATCAACAGGAGGTTAGGAAAGATCGA has a PBM binding z-score of -0.123. CAAACTAGGTCAAGAGTTCAAAGTCCGCTTCCCG gave a PBM binding z-score of 9.08. With CCCAGTAGGTTATGGGGCATTCAGGCAACGGTGA the PBM binding z-score was 5.2. In the case of CGTCCAATGTCAGCAGGTCAGTGAAAGCGACGTG, the PBM binding z-score is reported as 0.115. ATCGAAAGGACGACGAGGTGAGTATACACCGTTT was tested, and the PBM binding z-score was 1.08. ATATGCAGGTTAGCTGGGGTCATTCAGACTAGGC gave a PBM binding z-score of 2.52. For TTACCAAGGTGAAGGTCGTTGACCCCTCTGTAGA, the PBM binding z-score was 3.79. With CCTTACGGGTCACGAGGTTAAAGCACGACGAGCG the PBM binding z-score was 7.86. GCGACTGGGGCAAAGCAGGTTAACATAAGGTTGG was tested, and the PBM binding z-score was 1.62. Sequence ATATGTAGGTTATCGGGTCATTGAGTTTGCGCAT has a PBM binding z-score of 7.4. Work on CCTAGCTGGTCAGGAGGTCACACACCGGATATGA yielded a PBM binding z-score of 2.84. With TCTTGTAGATCCATAGAGGTTAAGAAAGTGCGCT the PBM binding z-score was -0.272. For TAGCCTGGGTCATTGGGCCAGTATAGTACGCATC, the PBM binding z-score was 3.81. TTACCAAGGTGAAGGTCTTTGATCCCTCTGTAGA gave a PBM binding z-score of 1.37. Work on ACAAGTTGGTCAGCTGAGGTCACACACAATTCGG yielded a PBM binding z-score of 2.28. In the case of CGCACTAGGTCAAGGACAGTGAATCTCCGCACGC, the PBM binding z-score is reported as 6.58. ATACCAAGGTGATCGTGAGGTCCTTGATACTAAC gave a PBM binding z-score of 0.44. Sequence ACAATGAGGTTATACGTAGATCAGGGAAGAAAGT has a PBM binding z-score of 1.84. With AGAACGAGGGCAATGAGGTGATAGCACGGGTGGC the PBM binding z-score was 1.75. GGAACGAGGGCATTCGAGTTGATAACATGGCGAT showed a PBM binding z-score of 1.3. TCGAGTAGGTTACCAATGGGGCATTAAGCTTTCT was tested, and the PBM binding z-score was 0.247. CCTACTGGGCCATTCAGAGGTCGTTGATCATATG showed a PBM binding z-score of 0.916. GGAATGAGGGCATTCGAGTTGATAGCATGGCGAT showed a PBM binding z-score of 1.46. Work on ATATCTAGGTTAAGGGTCATTCAGGTTGGTTCGC yielded a PBM binding z-score of 11.7. Work on CCTGCTAGGTGAATGGTCAGCTAAAGCAGCTCGC yielded a PBM binding z-score of 2.89. Work on CGAACGAGGGCATGAGTTGATAGCGAATGCCGAT yielded a PBM binding z-score of 1.34. With TTACCAAGGTGAGCTGTGGTCGTTGATCCAACTC the PBM binding z-score was -0.403. CCTATTAGTTGACCATAAGGGCAACCGTAGCTCG gave a PBM binding z-score of 0.376. Sequence ATCACTAGGTAAAAGTTCAGTGAATCCCGAGGAT has a PBM binding z-score of 8.25. AGAATGAGGTTAAGCTCAGGGAAACAGAATACAT gave a PBM binding z-score of 2.4. Work on TAGCCTAGGTCATTAGGCCAGTATAGTACGCATC yielded a PBM binding z-score of 3.34. With AGTCAAAGTACATCTAGGTAACGTAAGATATGCT the PBM binding z-score was 1.35. Work on CAAACTAGATCAAGAGGTCAAAGTCCGCTTCCCG yielded a PBM binding z-score of 4.08. In the case of GGAACGAGGGCAAAGTTGATAGTATCTGTCGACG, the PBM binding z-score is reported as 6.9.
